Inconclusive results are not listed. Active and inactive are the calls of the source. Rule for the calls, unless noted: active = hit-call score of the fitted dose curve at least 0.9, where 1 is the maximum; inactive = score below 0.9.
How the values were obtained:
[1] = CCTE_Harrill_HTTr_Viability_MCF7: CCTE's 6-hour Cell Viability Assessment for the High-Throughput Transcriptomics (HTTr) Platform, in MCF-7 cells cultured in DMEM + 10% fetal bovine serum, Harrill Lab (AID 2284010)
In short: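 PI exclusion, high-content imaging; 8-pt dilution series, 6 h exposure; bidirectional fit vs DMSO (neg. ctrl/baseline); gain of signal = loss of membrane integrity.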

[2] = CCTE_Harrill_HTTr_Apoptosis_MCF7: CCTE's 6-hour Apoptosis Assessment for the High-Throughput Transcriptomics (HTTr) Platform, in MCF-7 cells cultured in DMEM + 10% fetal bovine serum, Harrill Lab (AID 2284011)
In short: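 Cells are dosed with test chemicals at eight concentrations and imaged 6 hours later for caspase-3/7 activity using a green fluorogenic detection reagent. Activity is fitted in both directions against DMSO controls.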

[3] = CCTE_Harrill_HTTr_CellCount_MCF7: CCTE's Cell Proliferation Assessment for the High-Throughput Transcriptomics (HTTr) Platform, Harrill Lab (AID 2284012; active = hit-call score of the fitted dose curve at least 0.9, where 1 is the maximum;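 note: count of Hoechst-stained nuclei per well by high-content imaging in MCF-7 cells; cells exposed to compound for six hours; intended direction is loss of nuclei count meaning fewer cells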)
In short: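 Readout: Hoechst nuclear count by high-content imaging. MCF-7, 8-point dilution series, 6 h exposure. Bidirectional fit vs DMSO baseline.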

Measured: outcome

O=C(O)c1ccccc1C(=O)OC1CCCCC1
inactive: all assays above

Cc1ncc(C[n+]2csc(CCO)c2C)c(N)n1
inactive: all assays above

Cc1cc(N=Nc2c(O)ccc3ccccc23)c(S(=O)(=O)O)cc1Cl
inactive: all assays above
